Screens as filed in PubChem BioAssay.
Compounds with a hit are over-represented: about 6.5% of the library has one in this group of screens.
Lassa entry inh: qHTS for Inhibitors of binding or entry into cells for Lassa Virus | Potency, µM (series often up to 37.9 µM), inactives show top-dose activity change, negative = inhibition, usual class: inhibitors | AID 540256, 2011 | Lassa virus pseudotype entry inhibition, cell reporter | 300,000 tested, 1.2% active; calls by dose curve; tested in HEK293 cells; note: potency is the fitted concentration of half-maximal effect; nearly all actives have a fitted effect of over 50% in size
HCMV inh: qHTS Assay for inhibitors of the human cytomegalovirus (HCMV); 410,000 tested, 4.5% active; activity change, negative = inhibition, % at 57.5 µM; HFF cells, HCMV-luciferase reporter, 72 h; hits give low values; AID 1259415, 2018; in the data active = activity change below about -60%; inconclusive = no clear call, values can overlap the other calls; inactive = above about -39%
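Luciferase read-out from HCMV-luciferase-infected HFFs (MOI 1 PFU/cell) 72 h post infection at 37C; compounds added after 16 h cell attachment; activity normalized between buffer-only basal and Salinomycin (10uM) inhibitor controls.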
MARV entry inh: qHTS for inhibitors of binding or entry into cells for Marburg Virus; Marburg virus pseudotyped entry inhibition, cell reporter; Potency, µM (highest dose often 37.8 µM), without a hit: at the highest dose activity change, negative = inhibition, usual class: inhibitors; 300,000 tested, 1.8% active; AID 540276, 2011; calls by dose curve; tested in HEK293 cells; note: potency is the fitted concentration of half-maximal effect
FMDV antiviral: High Throughput Screening for Foot and Mouth Disease Virus Antivirals; Potency, µM (highest dose often 57.9 µM), for the others: at the top dose activity change, negative = inhibition, most hits filed as inhibitors; FMDV antiviral cell-based qHTS; 410,000 tested, 1.2% active; calls by dose curve; tested in HEK293T cells; note: read-out not given here; potency is the fitted concentration of half-maximal effect; nearly all actives have a fitted effect of over 45% in size
VACV Venus inh: qHTS for Stage-Specific Inhibitors of Vaccinia Orthopoxvirus: Venus Reporter Primary qHTS. AID 720580, 2013. Vaccinia virus Venus reporter expression, fluorescence. Potency, µM (top dose mostly 36.5 µM), for the others: at the highest dose activity change, negative = inhibition, hits mostly inhibitors. 330,000 tested, 0.46% active; calls by dose curve; tested in A549 cells; note: potency is the fitted concentration of half-maximal effect; nearly all actives have a fitted effect of over 30% in size
VACV mCherry inh: qHTS for Stage-Specific Inhibitors of Vaccinia Orthopoxvirus: mCherry Reporter Primary qHTS; Vaccinia virus mCherry reporter infection, fluorescence; Potency, µM (doses to about 36.5 µM), for the others: at the top dose activity change, negative = inhibition, actives largely listed as inhibitors; 310,000 tested, 0.63% active; AID 720579, 2013; calls by dose curve; tested in A549 cells; note: potency is the fitted concentration of half-maximal effect; nearly all actives have a fitted effect of over 35% in size
Numbers without * were called inactive; i = inactive; ? = inconclusive; . = not tested or not shown; ! = repeats disagree; [ ] = remark or other dose. % is set by controls: 0 for no effect and ±100 for the full control effect.

SMILES | Lassa entry inh | HCMV inh | MARV entry inh | FMDV antiviral | VACV Venus inh | VACV mCherry inh
O=C(NC1CCCCC1)N1CCN(C(c2ccccc2)c2ccccc2)CC1 | 13µM* | -13 | ? | . | -15% | -11%
Cc1cccc(NCc2ccc(O)c3ncccc23)c1C | ? | -96* | ? | -18% | -14% | -26%
CC(C)C1=C2OC(N)=C(C#N)C(C#N)=C2[C@H](C)CC1 | . | . | -1% | . | . | .
Cc1ccc2nc3c(c(N)c2c1)CCN3c1ccccc1 | ? | 16 | ? | ? | -28% | ?
COc1cc(/C=C/C(=O)c2ccc3c(c2)OCCO3)cc(OC)c1OC | . | -99* | . | ? | . | .
Cc1cc(C(=O)N/N=C/c2ccc(Cl)c([N+](=O)[O-])c2)c(C)n1-c1ccc(F)cc1 | 13µM* | -93* | ? | -32% | -26% | ?
COc1ccc(NC(=O)NCCCN2CCN(c3cc(C)ccc3C)CC2)cc1 | . | -40 | . | ? | -16% | ?
Cc1cccc(CS(=O)(=O)c2nnc([C@H](Cc3ccccc3)NC(=O)OC(C)(C)C)o2)c1 | -10% | . | 16µM* | 32µM* | . | .
Cc1cc([C@](C)(N)C(=O)O)ccc1P(=O)(O)O | . | . | . | -5% | . | .
Cc1ccc(S(=O)(=O)c2nc(S(=O)(=O)c3ccccc3)sc2N2CCN(C)CC2)cc1 | . | -99* | . | 9% | . | .
Cc1cc(C)c2nc(Nc3nc(-c4ccccc4)cc(=O)[nH]3)nc(C)c2c1 | . | -9 | . | -20% | -7% | -2%
COC(=O)C1=C(C)N(Cc2ccccc2)C(=NCC(C)C)NC1c1cccc(F)c1 (centres undefined) | ? | . | 20%[14.2 µM] | . | . | .
C=C1C(=O)O[C@H]2[C@H]1[C@H](OC(=O)/C(C)=C\C)C[C@]1(CO1)[C@@H]1[C@H](OC(C)=O)C=C(C)[C@]21O | -24%[46.1 µM] | -18 | ? | 0% | 1% | i
O=C(/C=C/c1ccc(-c2ccccc2[N+](=O)[O-])o1)c1ccccc1 | 8% | 43 | ? | 4% | 3% | -10%
Nc1ccc[n+](CC(=O)c2ccc(F)cc2)c1 | . | . | . | . | 310% | 34%
Cc1cccnc1NCc1ccc(O)c2ncccc12 | ? | ? | ? | -28% | ? | 14µM*
Cc1nn(C)c(C)c1NS(=O)(=O)c1ccc(N2CCCC2=O)cc1 | ? | -62* | ? | ? | -30% | ?
Cc1ccc(OC(=O)c2snnc2C)cc1C | -1%[46.1 µM] | 3 | -5%[46.1 µM] | -4% | 6% | -3%
Ic1ccc(Nc2nc(NCCN3CCOCC3)nc(N3CCOCC3)n2)cc1 | . | . | . | . | -29% | ?
CN=C1S/C(=C\c2cc(C)n(-c3ccccc3F)c2C)C(=O)N1C | ? | -66* | ? | -11% | -18% | -2%
CC(=O)c1c(C)n(-c2ccc(Cl)cc2)c2ccc(O)cc12 | -3%[46.1 µM] | -13 | 4%[46.1 µM] | -7% | -2% | ?
C=C(C)CN1CCN(S(=O)(=O)c2ccc(C)c(N(C)S(=O)(=O)c3ccc(C)cc3)c2C)CC1 | ? | -73* | ? | -26% | -19% | -23%
COc1cccc([C@@H]2Oc3ccc(OC)cc3[C@H](O)[C@@H]2O)c1 | . | . | -7%[14.2 µM] | . | . | .
CC(=O)OC[C@H]1O[C@H](CCON=C(C)CCN2CCCc3nc(C)c(C)cc32)C=C[C@H]1OC(C)=O | . | . | -28%[14.2 µM] | . | . | .
Cc1ccc(S(=O)(=O)N(C)c2ccccc2)cc1 | 4% | -24 | -17% | -9% | -6% | -24%
SMILES | Lassa entry inh | HCMV inh | MARV entry inh | FMDV antiviral | VACV Venus inh | VACV mCherry inh
CCOC(=O)N1CCN(Cc2nc(N)nc(Nc3ccc(OC)cc3)n2)CC1 | 8% | 2 | 2% | 12% | -14% | -20%
O=C(N/N=C/c1ccc2c(c1)OCO2)c1cccc2ccccc12 | -17%[46.1 µM] | -14 | 3.2µM* | 30% | -20% | ?
O=C(c1ccoc1)N1CCOc2ccc(CN3CCC(Oc4cccnc4)CC3)cc2C1 | . | . | . | 1% | 11% | -7%
NC(CCc1ccccc1)c1csc(NC(=O)Nc2cccc(C(F)(F)F)c2)n1 (centres undefined) | . | -98* | . | -23% | ? | ?
CN(C)c1ccc(-c2nn3c(-c4ccccc4Cl)nnc3s2)cc1 | ? | -74* | -33% | -11% | -22% | -11%
O=C(Nc1nc2ccccc2s1)c1ccc(N2CCCCC2)c([N+](=O)[O-])c1 | ? | -72* | ? | -50% | -24% | -12%
NC(=S)N/N=C1\CC(n2nnn(-c3cccc(Cl)c3)c2=S)C2COC1O2 (centres undefined) | -14% | -24 | ? | -20% | ? | 11µM*
N#Cc1c(Br)n(C2OC(CO)C(O)C2O)c2ncnc(N)c12 (centres undefined) | ? | -95* | ? | 8% | 13µM* | ?
Cc1ccc(-n2ncc3c(N4CCCC4)ncnc32)c(C)c1 | 1% | 74 | 8% | -22% | . | .
O=C(NC1CCN(Cc2ccccc2)C1)c1cc(COc2ccc(F)cc2F)on1 (centres undefined) | . | -102* | . | -10% | . | .
Cc1cnc(/C=C/c2ccc(N(C)C)cc2)cn1 | . | . | . | . | -30% | ?
N#C/C(=N\Nc1ccc(S(=O)(=O)N2CCCCCC2)cc1)C(N)=S | -4% | -20 | ? | 17% | -19% | -16%
CC1CCN(C(=O)c2scc3c2OCCO3)CC1 | 0% | -63* | 26% | 2% | 1% | -6%
COc1cc2c3c(n(C)c(=O)c2cc1OC)-c1cc2c(cc1C3=O)OCO2 | ? | . | 0.56µM* | -12% | 19% | -5%
COc1ccc(C(C)=O)cc1CN1C(=O)C(C)ON=C1c1ccccn1 (centres undefined) | . | 42 | . | -6% | 8% | i
O=C(C1CC1)N(CCc1ccccc1)Cc1nc2ccccc2c(=O)[nH]1 | -28% | -9 | 4% | 28µM* | ? | .
O=C1c2cccc3cc([N+](=O)[O-])cc(c23)C(=O)N1CCN1CCCC1 | ? | -100* | 4µM* | -1% | ? | 0.32µM*
Cc1cc(C)c(S(=O)(=O)OC[C@H]2C=CC[C@@H](CCC[C@H]3O[C@H](C(=O)OC(C)C)CC[C@@H]3C)O2)c(C)c1 | . | . | -14%[14.2 µM] | . | . | .
COc1ccc(CCCc2nnc(SCC(=O)Nc3ccc(C)cc3)o2)cc1C | 14%[46.1 µM] | -7 | . | -10% | -7% | 9%
CC1(C)CC2CC(C)(CN2S(=O)(=O)c2ccc(C(=O)Nc3ccc(Cl)c(S(=O)(=O)N4CCOCC4)c3)cc2)C1 (centres undefined) | ? | -98* | 3.5µM* | ? | -12% | -11%
Cc1ccc(-c2cc(-c3ccc(C)cc3)[n+](-c3ccc(C(=O)[O-])cc3)c(-c3ccc(C)cc3)c2)cc1 | . | -17 | . | 0% | -12% | -13%
